IDE exosite inh: exo-site inhibitors of human insulin-degrading enzyme. purified IDE, FL-6b probe fluorescence polarization; hits give low values. z-score at 20 µM. 17,000 tested, 6.3% active. AID 1259349;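 active means z-score of -3 or lower, meaning strong loss of probe binding signal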;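 further: His-tagged human IDE residues 42-1019 made in E. coli with 30 nM FL-6b probe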
Target sequence (P14735 42-1019 limits assumed): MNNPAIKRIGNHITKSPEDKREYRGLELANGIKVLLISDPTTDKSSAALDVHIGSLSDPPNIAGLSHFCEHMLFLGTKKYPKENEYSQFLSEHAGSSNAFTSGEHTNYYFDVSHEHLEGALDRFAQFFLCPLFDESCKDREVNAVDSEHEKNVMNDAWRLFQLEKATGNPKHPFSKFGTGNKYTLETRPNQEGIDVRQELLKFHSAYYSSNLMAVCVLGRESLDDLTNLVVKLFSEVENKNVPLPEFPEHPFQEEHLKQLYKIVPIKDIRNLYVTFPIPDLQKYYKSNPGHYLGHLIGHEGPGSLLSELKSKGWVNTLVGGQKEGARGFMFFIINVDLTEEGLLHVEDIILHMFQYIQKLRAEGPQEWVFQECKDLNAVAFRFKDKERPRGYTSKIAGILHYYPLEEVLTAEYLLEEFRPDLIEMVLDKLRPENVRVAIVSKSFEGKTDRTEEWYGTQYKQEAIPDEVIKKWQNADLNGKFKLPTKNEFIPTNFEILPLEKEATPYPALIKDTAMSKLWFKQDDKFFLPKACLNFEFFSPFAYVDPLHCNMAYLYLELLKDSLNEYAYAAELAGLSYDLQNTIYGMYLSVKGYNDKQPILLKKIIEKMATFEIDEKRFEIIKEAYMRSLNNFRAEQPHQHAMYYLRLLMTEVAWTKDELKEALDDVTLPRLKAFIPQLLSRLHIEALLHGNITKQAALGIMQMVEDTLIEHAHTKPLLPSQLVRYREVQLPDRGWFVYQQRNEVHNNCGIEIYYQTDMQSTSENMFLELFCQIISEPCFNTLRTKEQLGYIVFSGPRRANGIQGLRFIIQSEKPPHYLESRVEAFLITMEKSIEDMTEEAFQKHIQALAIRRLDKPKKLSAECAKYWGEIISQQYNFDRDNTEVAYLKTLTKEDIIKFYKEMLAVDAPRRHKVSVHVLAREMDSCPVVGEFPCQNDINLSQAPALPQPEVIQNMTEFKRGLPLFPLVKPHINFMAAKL
Starred values were filed as active, the others as inactive; ! = a repeat was not active. Shown is part of a subset that was picked to be rich in hits.

SMILES	IDE exosite inh
CCS(=O)(=O)N1CC2(CN(C(=O)Nc3c(C)noc3C)[C@@H](CO)c3[nH]c4cc(OC)ccc4c32)C1	-0.081
N#C[C@@H]1[C@H](c2ccc(C#Cc3ccccc3F)cc2)[C@H](CO)N1C(=O)C1CCC1	3.6
CN(C)C(=O)c1cccc(-c2ccc([C@@H]3[C@@H](C#N)N(C(=O)C4CCC4)[C@@H]3CO)cc2)c1	-4.2*
O=C(c1cccc(F)c1)N1CC(=O)N2[C@H](C1)[C@H](c1ccc(C#Cc3ccc(F)cc3)cc1)[C@@H]2CO	1.5
COc1ccc(-c2ccc([C@H]3[C@@H](CO)N4C(=O)CN(C(=O)Cc5ccccn5)C[C@@H]34)cc2)cc1	0.65
CCS(=O)(=O)N1CCCCN2[C@H](CO)[C@H](c3ccc(-c4ccccc4C)cc3)[C@H]2C1	-8.3*
COCC(=O)N1CC(=O)N2[C@@H](CO)[C@H](c3ccc(C#CCc4ccccc4)cc3)[C@@H]2C1	-0.16
O=S(=O)(c1ccccc1F)N1CCCCN2[C@@H](CO)[C@@H](c3ccc(-c4ccccc4)cc3)[C@@H]2C1	0.014
C[C@H]1CN([C@@H](C)CO)C(=O)c2ccccc2-c2ccccc2CO[C@H]1CN(C)C(=O)[C@H](Cc1ccccc1)N(C)C	0.4
Cc1ccc(S(=O)(=O)NCC[C@H]2CC[C@H](NC(=O)c3cccnc3)[C@H](CO)O2)cc1	1.7
CO[C@H]1CN(C)C(=O)c2cc(NC(C)=O)ccc2OC[C@@H](C)N(Cc2ccncc2)C[C@H]1C	0.52
O=C(C[C@@H]1C[C@@H]2c3cc(NC(=O)c4ccc5c(c4)OCO5)ccc3O[C@@H]2[C@H](CO)O1)NCCN1CCCCC1	-1.1
CO[C@@H]1CN(C)C(=O)c2ccc(NC(=O)c3ccno3)cc2OC[C@@H](C)N(S(C)(=O)=O)C[C@@H]1C	0.55
COc1ccccc1-c1ccc([C@@H]2[C@H](CO)N3CCCCN(C(=O)NC4CCCC4)C[C@@H]23)cc1	-16*
O=C(c1ccccc1)N1CC(=O)N2[C@H](CO)[C@H](c3ccc(/C=C/c4ccccc4)cc3)[C@@H]2C1	-2.8
CCCNC(=O)N1C[C@@H](O)COC[C@H]2O[C@@H](CC(=O)OC)CC[C@@H]21	0.67
COc1ccc(-c2ccc([C@H]3[C@H](CO)N4CCCCN(C(=O)c5ccc(F)cc5)C[C@@H]34)cc2)cc1	0.084
Cc1ccc(-c2ccc([C@@H]3[C@@H](CO)N4C(=O)CN(C(=O)c5ccncc5)C[C@H]34)cc2)cc1	-0.28
O=C(c1ccccc1F)N1CC2(C1)[C@H](c1ccccc1)[C@H](CO)N2CC1CCOCC1	-0.71
COC(=O)C[C@H]1CC[C@@H]2[C@@H](COc3ccc(NC(=O)c4ccc(C(F)(F)F)cc4)cc3C(=O)N2C)O1	-0.15
CN1C(=O)c2cc(NC(=O)c3cccc(Cl)c3)ccc2OC[C@@H]2O[C@H](CC(=O)NC3CCCCC3)CC[C@@H]21	-0.95
N#C[C@H]1[C@H](c2ccc(C#Cc3ccccc3F)cc2)[C@@H](CO)N1C(=O)C1CCC1	3.7
Cc1noc(C)c1NC(=O)N(C)C[C@H]1OCc2cnnn2CCCC(=O)N([C@H](C)CO)C[C@H]1C	-1.6
Cc1ccccc1-c1ccc([C@H]2[C@@H](CO)N3CCCCN(C(=O)Nc4ccc(F)cc4)C[C@@H]23)cc1	-1.6
Cc1cccc(-c2ccc([C@H]3[C@H]4CN(C(=O)c5ccncc5)CCCCN4[C@H]3CO)cc2)c1	-3*
SMILES	IDE exosite inh
O=C(CC1CC1)N1CC(=O)N2[C@H](C1)[C@@H](c1ccc(C#Cc3cccc(F)c3)cc1)[C@@H]2CO	-1.5
C[C@H](NC(=O)C[C@H]1CC[C@@H]2[C@H](COC[C@H](O)CN2C(=O)Nc2cccc(Cl)c2)O1)c1ccccc1	0.83
CCC(=O)N1CC2(C1)CN(C(=O)c1cnccn1)[C@H](CO)c1c2c2ccc(OC)cc2n1C	-0.72
C/C=C/c1ccc([C@@H]2[C@@H](CO)N3C(=O)CN(C(=O)c4ccncc4)C[C@@H]23)cc1	1.1
COc1cccc(C#Cc2ccc([C@H]3[C@@H](CO)N4C(=O)CN(C(=O)C5CC5)C[C@@H]34)cc2)c1	-4.9*
C/C=C/c1ccc([C@@H]2[C@@H](CNC(=O)C3CC3)N(C(=O)CC)[C@H]2CO)cc1	3.2
COCC(=O)Nc1ccc2c(c1)C(=O)N(C)[C@@H]1CC[C@H](CC(=O)NC3Cc4ccccc4C3)O[C@@H]1CO2	-0.95
CCCNC(=O)N1[C@H](CNC(C)=O)[C@H](c2ccccc2)[C@@H]1CO	-0.15
COc1ccccc1-c1ccc([C@@H]2[C@H](CO)N3CCCCN(C(=O)c4ccncc4)C[C@@H]23)cc1	-13*
O=C(CC1CC1)N1CC2(C1)[C@@H](c1ccccc1)[C@@H](CO)N2C(=O)c1ccccn1	-0.5
O=S(=O)(c1ccccc1F)N1C[C@@H]2N[C@H](C1)C2c1ccc(-c2cncnc2)cc1 (stereo not given in full)	1.6
O=S(=O)(Cc1ccccc1)N1CCCCN2[C@H](C1)[C@@H](c1ccc(-c3ccccc3)cc1)[C@@H]2CO	-0.2
COc1ccc(CN2C[C@@H](O)COC[C@H]3O[C@H](CC(=O)N(C)C)CC[C@@H]32)cc1	0.46
CO[C@H]1CN(C)C(=O)c2ccc(NC(=O)c3ccccc3F)cc2OC[C@H](C)N(C)C[C@@H]1C	0.37
COCC(=O)N1CCCCN2[C@@H](CO)[C@@H](c3ccc(C#Cc4cccnc4)cc3)[C@@H]2C1	2.2
Cc1ccccc1-c1ccc([C@@H]2[C@H](CO)N3CCCCN(S(=O)(=O)Cc4ccccc4)C[C@@H]23)cc1	-4.7*
O=C(Nc1ccccc1F)N1CCCCN2[C@H](C1)[C@H](c1ccc(/C=C/c3ccccc3)cc1)[C@@H]2CO	-0.83
CCC(=O)N1[C@H](CO)[C@H](c2ccc(-c3cccc(F)c3)cc2)[C@@H]1CNC(C)=O	2.5
Cc1ccccc1-c1ccc(C2[C@H]3CNC[C@@H]2N3S(=O)(=O)c2ccccc2C)cc1 (stereo not given in full)	-0.51
C[C@@H](NC(=O)C[C@@H]1CC[C@@H]2[C@H](COc3ccc(NC(=O)C4CCOCC4)cc3C(=O)N2C)O1)c1ccccc1	-0.89
O=C(N[C@@H]1C=C[C@@H](CC(=O)N2CCN(c3ccccc3)CC2)O[C@@H]1CO)c1ccccc1	2.4
C[C@H](CO)N1C[C@H](C)[C@H](CN(C)C(=O)c2ccc(N3CCN(C)CC3)cc2)OCc2cnnn2CCCC1=O	-1.2
CCc1nc(N2[C@@H](C#N)[C@H](c3ccccc3-c3ccc(F)cc3)[C@@H]2CO)sc1C	-0.16
CCCNC(=O)N1[C@@H](CO)[C@@H](c2ccccc2)[C@@H]1CNC(=O)c1ccccc1	1.1
O=C(CC1CC1)N1CC(=O)N2[C@@H](CO)[C@@H](c3ccc(-c4ccccc4)cc3)[C@@H]2C1	-4.8*
CN(C[C@H]1[C@H](c2ccccc2)[C@H](CO)N1Cc1ccccn1)S(C)(=O)=O	-0.6
Cc1cccc(-c2ccc(C3[C@@H]4CN(C(=O)C5CCOCC5)C[C@H]3N4)cc2)c1 (stereo not given in full)	-5.1*
COc1ccc(NC(=O)N2[C@@H]3CNC[C@H]2C3c2ccc(-c3ccccc3C)cc2)cc1 (stereo not given in full)	-4.6*
O=C(C1CCOCC1)N1CC(=O)N2[C@H](CO)[C@@H](c3ccc(Br)cc3)[C@H]2C1	0.54
COc1ccc(CN2[C@@H]3CNc4ccccc4[C@@H]3[C@@H]2CO)cc1	2

Assay outcomes from PubChem.
